PubChem BioAssay AID463173 (ICCB-Longwood Screening Facility, Harvard Medical School, 2010)
The campaign covered roughly 52,000 compounds. About 1,700 (3.3%) were called active. What follows is part of a selection rich in actives, with near analogues and random picks from the rest. Unmarked numbers belong to inactive results. Rule as the data show it: active = survival mostly below about 52% (no sharp cut-off); inactive = mostly above about 56%.

Each molecule was assayed on Wild type (assay: S. aureus survival, RN4220 and DeltatarO strains – OD600, teichoic acid synthesis inhibitors, primary screen (AID 463173)). Details: S. aureus RN4220 wild type/DeltatarO growth, OD600, 18 h, hits give low values, screened at 18.75 µg/mL (by protocol).

| Compound | survival |
| --- | --- |
| CCCSc1ncnc2c1c(-c1ccccc1)cn2-c1ccccc1OC | 1% (active) |
| CCOC(=O)c1c(NC(=O)c2ccc(OCC)c(Br)c2)sc2c1CCCC2 | 67% |
| O=C(COc1ccc(F)cc1)Nc1cccc(OCc2cc(=O)n3ccccc3n2)c1 | 73% |
| COc1ccc(CCC(=O)NC2CC(=O)N(c3ccccc3)C2)cc1 (configuration not stated) | 131% |
| Cc1cccc(C)c1OCc1cc(=O)n2c3c(sc2n1)CCCC3 | -1% (active) |
| CCC(Oc1ccccc1F)C(=O)N1CCC(c2nc3ccccc3s2)CC1 (configuration not stated) | -3% (active) |
| COc1cccc(Cn2c(CNS(=O)(=O)c3ccc(F)c(Cl)c3)nc3cccnc32)c1 | 159% |
| CCN(CC)C(=O)c1sc2c(c1C)c(=O)n(-c1ccc(Cl)c(Cl)c1)c(=O)n2Cc1cc(=O)n2c(C)cccc2n1 | 0% (active) |
| O=S(=O)(c1ccccc1)c1nc(-c2ccc(F)cc2)oc1NCc1ccccc1 | 84% |
| Cc1ccc(CSc2oc(-c3cccs3)nc2S(=O)(=O)c2ccc(C)cc2)cc1 | 128% |
| CCOc1ccccc1CNC(=O)Cn1nc(N2CCN(c3ccccc3)CC2)ccc1=O | 82% |
| CCOC(=O)c1ccc(NC(=O)c2c(NCc3cc(OC)c(OC)cc3OC)sc3c2CCCC3)cc1 | 85% |
| O=C(NCCCO)c1cc2sc3ccccc3c2s1 | 103% |
| COc1cc(OC)c(NC(c2nnc(-c3ccccc3)o2)c2ccc(F)cc2Cl)cc1Cl (configuration not stated) | 66% |
| Cc1cc(C)cc(NC(=O)CN2C(=O)c3ccccc3Sc3ccc(C(=O)N4CCOCC4)cc32)c1 | 69% |
| Cc1cc(-c2ccccc2)n2nc(-c3ccccc3)cc2n1 | -2% (active) |
| Cc1cccc(-c2nc(CSCC(=O)NCCc3ccc(Cl)cc3)c(C)o2)c1 | -3% (active) |
| N#Cc1c(Nc2cccc(F)c2)sc(C(=O)c2ccc(Cl)cc2)c1N | 101% |
| Nc1nonc1-c1nc2ccccc2n1Cc1cccc(Cl)c1 | 87% |
| CCOC(=O)c1nc(Nc2ccc(OC)cc2)c2ccccc2n1 | 143% |
| Cc1ccc(C2=CC(c3ccc(Cl)cc3)n3nc(-c4ccc(C)cc4)nc3N2)cc1 (configuration not stated) | 1% (active) |
| Cc1cc(C)n(-c2nc3ccccc3nc2N2CCN(c3cccc(C(F)(F)F)c3)CC2)n1 | 88% |
| CCCS(=O)(=O)c1ncc(Cl)c(C(=O)N(Cc2ccccc2)Cc2ccco2)n1 | 44% |

| Compound | survival |
| --- | --- |
| Cc1cccc(Nc2nc3nonc3nc2N/N=C\c2cccs2)c1C | 96% |
| Cn1nnc2c(NCc3ccc(Cl)cc3)ncnc21 | 88% |
| CCCN1CCN(c2nnc(-n3cccc3C(=O)Nc3cc(Cl)ccc3C)s2)CC1 | 82% |
| O=C(O)CN1C(=O)/C(=N\N2C(=O)CSC2=S)c2ccccc21 | 90% |
| CCOC(=O)c1cnc2c(C)c(C)ccc2c1NCCCCCO | 110% |
| Cc1nc2c(C(=O)NCc3ccccc3Cl)cnn2c(C)c1Cc1ccccc1 | 85% |
| O=C(NCCc1ccc(Cl)cc1)C1COc2ccccc2C1 (configuration not stated) | 88% |
| CCN(CC)C(=O)CSc1nc2cc3c(cc2c(=O)n1CCCCCC(=O)NCc1ccc(OC)cc1)OCO3 | -3% (active) |
| Cc1ccccc1CNC(=O)c1ccc2c(c1)c(C)c(C)n2C | 58% |
| COc1ccc(C(C)=O)cc1CSc1nc(NCc2ccccc2)c2ccccc2n1 | 85% |
| CCOc1ccc(NC(=O)CSc2nc(-c3cccs3)cc(C(F)(F)F)c2C#N)cc1 | 66% |
| CC(C)(C)OC(=O)N1CCC(c2c(C(=O)NCc3cccc(Cl)c3)cnn2-c2ccc(F)cc2)CC1 | 78% |
| FC(F)(F)c1cccc(Nc2c3c(nc4ccc(Cl)cc24)CCC3)c1 | 5% (active) |
| Cc1ccccc1OC(=O)c1cc(-c2ccc3c(c2)OCCO3)on1 | -6% (active) |
| Cc1cccc(NC(=O)CC2C(=O)OCCN2Cc2ccccc2)c1 (configuration not stated) | 137% |
| O=S(=O)(NCc1ccc(F)cc1)c1ccc2[nH]c3c(c2c1)CCCCC3 | 55% |
| CCCN1CCc2nc(SCC(=O)Nc3ccc(C)c(Cl)c3)[nH]c(=O)c2C1 | 99% |
| O=C(Nc1cccc(NC(=O)C2CCCO2)c1)c1ccco1 (configuration not stated) | 102% |
| Cc1ccc(C)c(N2CCN(S(=O)(=O)c3cc(C(=O)Nc4cc(Cl)cc(Cl)c4)ccc3F)CC2)c1 | 85% |
| O=C(CC1(O)C(=O)N(Cc2ccccc2)c2ccc(Br)cc21)c1ccccc1 (configuration not stated) | 30% |
| O=S(=O)(NCCc1cn2ccsc2n1)c1ccc(Cl)cc1 | 129% |
| CCOC(=O)N1CCN(c2ncnc3c2cnn3-c2ccccc2)CC1 | 112% |
| CC(=O)N1N=C(N)SC1c1ccccc1 (configuration not stated) | 104% |

| Compound | survival |
| --- | --- |
| O=C(NCCc1nc2ccccc2n1CCOc1ccc(Cl)cc1)C1CCCCC1 | 20% |
| Cc1ccc(C(C)C)c(OCCn2cc(C(=O)c3ccco3)c3ccccc32)c1 | 30% |
| Cc1ccc(C)c(CN2CCCN(Cc3ccccc3C)S2(=O)=O)c1 | 76% |
| Cc1ccc(CNS(=O)(=O)c2ccc3[nH]c4c(c3c2)CCCC4)cc1 | 82% |
| COc1ccc(N2CC3=C(C2=O)C(c2ccc(Br)cc2)NC(=O)N3C)cc1 (configuration not stated) | 156% |
| CC1=C(C(=O)Nc2ccccc2)C(c2ccc(O)cc2)n2nc(-c3ccc(Cl)cc3)nc2N1 (configuration not stated) | 82% |
| Cc1nc2cccnc2n1C1CCN(C(=O)Nc2ccccc2C(F)(F)F)CC1 | 72% |
| CC1C(=O)N2CCCc3cc(S(=O)(=O)N4CCC(C(N)=O)CC4)cc1c32 (configuration not stated) | -3% (active) |
| Cc1nn2c(=O)cc(COC(=O)Cc3ccccc3)nc2s1 | 80% |
| CC(=O)c1ccc(N2CCN(C(=O)CCS(=O)(=O)c3ccc4c(c3)oc(=O)n4C)CC2)cc1 | 89% |
| COc1cc(-c2ccno2)ccc1S(=O)(=O)N1CCN(c2ccc(F)cc2)CC1 | 63% |
| O=C(CSc1nc2ncccc2o1)Nc1cccc(C(F)(F)F)c1 | -3% (active) |
| Cc1cc(C)cc(NC(=O)C2CCN(S(=O)(=O)c3cn(C)cn3)CC2)c1 | 73% |
| CCOC(=O)c1cnc2ccc(OC)cc2c1NCCc1ccccc1 | 0% (active) |
| COc1ccc(NC(=O)c2ccc(-c3cccc(Cl)c3C)o2)cc1 | 44% |
| CCOc1ccc(N2CC(c3nc4ccccc4n3CCOc3ccc(CC)cc3)CC2=O)cc1 (configuration not stated) | 79% |
| COc1cc(CNCCSc2nnnn2C)ccc1OCc1ccc(Cl)cc1Cl | 0% (active) |
| Cc1nnc(C)c2c(C)n(-c3ccc4c(c3)OCO4)c(C)c12 | 111% |
| CCOC(=O)CC(NC(=O)CCc1c(C)nc2c(c1C)c(=O)n(C)c(=O)n2C)c1ccc(OCC)c(OC)c1 (configuration not stated) | 82% |
| COC(=O)c1ccc(Cn2c(=O)cc(C)c3c(C)nn(C)c32)cc1 | 53% |
| CCOc1ccc(/C=C/C(=O)Nc2sc3c(c2C(=O)OC)C(C(=O)OC)CC3)cc1 (configuration not stated) | 75% |
| Cc1ccc2nc(N3CCN(c4cccc(Cl)c4)CC3)c3nnnn3c2c1 | 72% |
| CCOC(=O)c1c(-c2ccccc2)csc1NC(=O)c1nc(S(=O)(=O)CC)ncc1Cl | 2% (active) |

| Compound | survival |
| --- | --- |
| COc1ccc2cc(CNc3ccccc3)c(=O)n(CC(=O)Nc3ccc(C)cc3C)c2c1 | -2% (active) |
| N#Cc1ccccc1CN1C(=O)c2ccccc2Sc2ccc(C(=O)OCc3ccco3)cc21 | 85% |
| Cc1ccc(N2CC(NC(=O)CCCc3ccccc3)CC2=O)cc1 (configuration not stated) | 53% |
| COc1ccc(CNCCC(c2ccc(C)cc2)c2ccco2)cc1 (configuration not stated) | 72% |
| CNC(=O)C1CCC(Cn2c(=O)c3sccc3n(CC(=O)NCc3ccccc3)c2=O)CC1 (configuration not stated) | 0% (active) |
| Cc1cc(OCC(=O)Nc2ccc(C(=O)OC3CCCCC3)cc2)cc(C)c1Cl | 52% |
| O=C1COc2cc(S(=O)(=O)NCc3ccco3)c(Cl)cc2N1 | 73% |
| Cc1ccc(CNC(=O)CSc2nc3ccccc3nc2Cc2ccc(C)cc2)cc1 | 78% |
| Cc1cc(C)cc(C(=O)Nc2cc(C(F)(F)F)ccc2N2CCN(c3ccccc3)CC2)c1 | 78% |
| CCc1nn2c(=O)cc(COC(=O)c3cccs3)nc2s1 | 89% |
| COc1ccc(N2CCN(c3nc4ccc(C)cc4n4nnnc34)CC2)cc1 | -6% (active) |
| CC(C)N(C(=O)CN1CCN(Cc2ccccc2)CC1)C(C)C | 107% |
| CCC1=NN(C(=O)Cc2ccccc2)C(O)(c2ccccc2)C1 (configuration not stated) | 107% |
| O=C(CCS(=O)(=O)c1cc2c(cc1Cl)NC(=O)CO2)NCCc1ccc(Cl)cc1 | 116% |
| CCC/C(O)=C1\C(=O)CC(C)(C)CC1=Nc1ccncc1 | 115% |
| Cc1cccc(Cn2c(CNC(=O)c3ccccc3)nc3ccccc32)c1 | 84% |
| CC(C)CCNC(=O)CCC(=O)N1Cc2ccccc2Oc2ncccc21 | 65% |
| O=C(c1cc2ccc3cccnc3c2[nH]1)N1CCN(c2ccccc2)CC1 | 59% |
| Cc1cc(C)nc(NS(=O)(=O)c2ccc(NC(=O)c3nc(SC(C)C)ncc3Cl)cc2)n1 | 79% |
| O=C(CC1N=C2c3ccccc3N=C(SCC(=O)Nc3ccc(F)cc3)N2C1=O)NCc1ccc2c(c1)OCO2 (configuration not stated) | 80% |
| CCOC(=O)c1c(C)oc2nc(C)nc(Nc3cc(C)ccc3OC)c12 | 85% |
| CCCCC(=O)OC1=C(C(=O)c2ccccc2)N(C)S(=O)(=O)c2ccccc21 | 108% |
| CCN(CC)c1ccc(C(=O)N2CCC(c3ccncc3)CC2)cc1 | 85% |
